Results reported in ChEMBL document CHEMBL4513146, “CO-ADD screening of Karazin Kharkiv National University (Ukraine) compounds”.
Entries with a potency or affinity are not part of this list.

Columns and labels:
Klebsiella pneumoniae = conditions: Concentration 32 ug.mL-1;; ASSAY_TEST Inhibition of Bacterial Growth; detection method Absorption (OD600); MEDIA CAMHB; plate type 384well; NBS; CORNING #3640; time 18 hr
Candida albicans = conditions: Concentration 32 ug.mL-1; ASSAY_TEST Inhibition of Fungal Growth; detection method Absorption (OD530)
Cryptococcus neoformans = conditions: Concentration 32 ug.mL-1; ASSAY_TEST Inhibition of Fungal Growth; detection method Resazurin; Absorption (OD600-OD570); plate type 384well; NBS; CORNING #3640

Compound | Inhibition (Klebsiella pneumoniae) [%] | Inhibition (Candida albicans) [%] | Inhibition (Cryptococcus neoformans) [%]
CCOc1ccc(-n2ccn3c(SC(CC)C(=O)Nc4cc(F)ccc4F)nnc3c2=O)cc1 (stereo not drawn) | 11.22 | 0.62 | -9.91
COc1cccc(NC(=O)Cn2nc3c(=O)n(-c4ccc(Br)cc4)ccn3c2=O)c1 | 6.98 | 1.08 | -6.3
COc1ccc(NC(=O)Cn2nc3c(Sc4ccccc4)nc4ccccc4n3c2=O)cc1Cl | 5.63 | 1.75 | -17.25
O=C(CSc1nnc2c(=O)n(-c3cccc(F)c3)ccn12)c1ccc(F)cc1 | 9.88 | 4 | -7.94
Cc1nnc2c(=O)n(CC(=O)Nc3ccccc3Br)c3ccccc3n12 | 8.13 | 2.04 | -7.03
COc1ccc(NC(=O)Cn2nc3ccc(SC(C)C)nn3c2=O)cc1OC | 9.91 | 1.32 | -1.1
COc1ccccc1NC(=O)Cn1nc2c(Sc3ccccc3)nccn2c1=O | -2.04 | 1.31 | -4.93
CCc1ccc(N(Cc2ccccc2)S(=O)(=O)c2cccn3c(CC)nnc23)cc1 | 8.89 | 13.04 | -8.52
Cc1nnc2c(SCC(=O)Nc3ccc4c(c3)OCCO4)nc3ccccc3n12 | 9.06 | 1.7 | -7.59
COC(=O)c1ccc(NC(=O)CSc2nnc3ccc(C(=O)Nc4cccc(F)c4)cn23)cc1 | 4.63 | 2.52 | -5.98
CCOc1ccccc1NC(=O)Cn1nc2c(N3CCN(c4ccccc4)CC3)nccn2c1=O | 5.33 | 7.24 | -7.83
